About 410 targets per protein were measured; listed, in parts, are those with the strongest signals and a random draw of the rest.
Tests used:
Assay in all cases: glycan array binding signal (z-score within array); higher = stronger binding
Conditions in all cases: glycan notation: IUPAC condensed, linker removed
[1] = target: Fuc(a1-2)Gal(b1-3)GalNAc(b1-3)Gal
Method in brief: (§1)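 Glycan array data came from 3228 arrays in the Consortium for Functional Glycomics database, and only arrays with an available protein sequence were kept. Glycan names were put into IUPAC-condensed notation, and columns mapping to the same glycan were averaged. The binding signal is a within-array Z-score, averaged across arrays of one protein sequence run at different concentrations or buffers and across linkers. A negative Z-score can be read as non-binding.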

[2] = target: Fuc(a1-2)Gal(b1-3)GlcNAc(b1-3)[Fuc(a1-2)Gal(b1-3)GlcNAc(b1-6)]GalNAc
Method in brief: as §1

[3] = target: Fuc(a1-2)Gal3S(b1-4)GlcNAc
Method in brief: as §1

[4] = target: Fuc(a1-2)Gal6S(b1-3)GlcNAc
Method in brief: as §1

[5] = target: Fuc(a1-2)Gal6S(b1-3)GlcNAc6S
Method in brief: as §1

[6] = target: Fuc(a1-2)Gal6S(b1-4)Glc6S
Method in brief: as §1

[7] = target: Fuc(a1-2)[Gal(a1-3)]Gal(b1-4)GlcNAc
Method in brief: as §1

[8] = target: Fuc(a1-2)[Gal(a1-3)]Gal(b1-4)[Fuc(a1-3)]Glc
Method in brief: as §1

[9] = target: Fuc(a1-2)[GalNAc(a1-3)]Gal(b1-4)GlcNAc(b1-3)Gal(b1-4)GlcNAc
Method in brief: as §1

[10] = target: Fuc(a1-2)[GalNAc(a1-4)]Gal(b1-4)GlcNAc
Method in brief: as §1

[11] = target: Fuc(a1-3)[Gal(b1-4)]GlcNAc6S
Method in brief: as §1

Gal(a1-3)Gal(b1-4)GlcNAc = target: Gal(a1-3)Gal(b1-4)GlcNAc
Method in brief: as §1

Gal(b1-3)Gal(b1-4)GlcNAc = target: Gal(b1-3)Gal(b1-4)GlcNAc
Method in brief: as §1

[12] = target: Gal(b1-3)GalNAc(a1-3)[Fuc(a1-2)]Gal(b1-4)Glc
Method in brief: as §1

[13] = target: Gal(b1-3)GlcNAc(b1-2)[Gal(b1-3)GlcNAc(b1-6)]Man(a1-6)[Gal(b1-3)GlcNAc(b1-2)Man(a1-3)]Man(b1-4)GlcNAc(b1-4)GlcNAc
Method in brief: as §1

[14] = target: Gal(b1-3)GlcNAc(b1-3)Gal(b1-4)GlcNAc(b1-3)Gal(b1-4)GlcNAc(b1-2)[Gal(b1-3)GlcNAc(b1-3)Gal(b1-4)GlcNAc(b1-3)Gal(b1-4)GlcNAc(b1-6)]Man(a1-6)[Gal(b1-3)GlcNAc(b1-3)Gal(b1-4)GlcNAc(b1-3)Gal(b1-4)GlcNAc(b1-2)Man(a1-3)]Man(b1-4)GlcNAc(b1-4)[Fuc(a1-6)]GlcNAc
Method in brief: as §1

[15] = target: Gal(b1-3)GlcNAc(b1-3)GalNAc
Method in brief: as §1

Gal(b1-4)GlcNAc = target: Gal(b1-4)GlcNAc
Method in brief: as §1

[16] = target: Gal(b1-4)GlcNAc(b1-3)Gal(b1-4)GlcNAc
Method in brief: as §1

[17] = target: Gal(b1-4)GlcNAc(b1-3)Gal(b1-4)GlcNAc(b1-3)Gal(b1-4)GlcNAc
Method in brief: as §1

[18] = target: Gal(b1-4)GlcNAc(b1-3)[Gal(b1-4)GlcNAc(b1-6)]Gal(b1-4)GlcNAc
Method in brief: as §1

Gal6S(b1-3)GlcNAc = target: Gal6S(b1-3)GlcNAc
Method in brief: as §1

Gal6S(b1-3)GlcNAc6S = target: Gal6S(b1-3)GlcNAc6S
Method in brief: as §1

Gal6S(b1-4)Glc = target: Gal6S(b1-4)Glc
Method in brief: as §1

Gal6S(b1-4)Glc6S = target: Gal6S(b1-4)Glc6S
Method in brief: as §1

Gal6S(b1-4)GlcNAc = target: Gal6S(b1-4)GlcNAc
Method in brief: as §1

Gal6S(b1-4)GlcNAc6S = target: Gal6S(b1-4)GlcNAc6S
Method in brief: as §1

GalNAc(b1-3)Gal = target: GalNAc(b1-3)Gal
Method in brief: as §1

[19] = target: GalNAc3S(b1-4)[Fuc(a1-3)]GlcNAc
Method in brief: as §1

GalNAc6S(b1-4)GlcNAc = target: GalNAc6S(b1-4)GlcNAc
Method in brief: as §1

[20] = target: GlcNAc(b1-2)[GlcNAc(b1-4)]Man(a1-3)[GlcNAc(b1-4)][GlcNAc(b1-2)Man(a1-6)]Man(b1-4)GlcNAc(b1-4)GlcNAc
Method in brief: as §1

GlcNAc(b1-3)Gal(b1-4)Glc = target: GlcNAc(b1-3)Gal(b1-4)Glc
Method in brief: as §1

Kdn(a2-3)Gal(b1-4)GlcNAc = target: Kdn(a2-3)Gal(b1-4)GlcNAc
Method in brief: as §1

[21] = target: Man(a1-3)[Man(a1-6)]Man(a1-6)[Man(a1-3)]Man(b1-4)GlcNAc(b1-4)GlcNAc
Method in brief: as §1

[22] = target: Neu5Ac(a2-3)Gal(b1-4)GlcNAc
Method in brief: as §1

Neu5Ac(a2-6)Gal(b1-4)Glc = target: Neu5Ac(a2-6)Gal(b1-4)Glc
Method in brief: as §1

[23] = target: Neu5Ac(a2-6)Gal(b1-4)GlcNAc(b1-2)Man(a1-3)[Neu5Ac(a2-3)Gal(b1-4)GlcNAc(b1-2)Man(a1-6)]Man(b1-4)GlcNAc(b1-4)GlcNAc
Method in brief: as §1

[24] = target: Neu5Ac(a2-6)Gal(b1-4)GlcNAc(b1-2)Man(a1-6)Man(b1-4)GlcNAc(b1-4)GlcNAc
Method in brief: as §1

[25] = target: Neu5Ac(a2-6)Gal(b1-4)GlcNAc(b1-6)GalNAc
Method in brief: as §1

[26] = target: Neu5Ac(a2-8)Neu5Ac(a2-3)Gal(b1-3)GalNAc(b1-4)[Neu5Ac(a2-3)]Gal(b1-4)Glc
Method in brief: as §1

[27] = target: Neu5Ac(a2-8)Neu5Ac(a2-3)Gal(b1-3)GalNAc(b1-4)[Neu5Ac(a2-8)Neu5Ac(a2-3)]Gal(b1-4)Glc
Method in brief: as §1

[28] = target: Neu5Ac(a2-8)Neu5Ac(a2-3)[GalNAc(b1-4)]Gal(b1-4)Glc
Method in brief: as §1

[29] = target: Neu5Gc(a2-3)Gal(b1-4)GlcNAc
Method in brief: as §1

[30] = target: Neu5Gc(a2-3)Gal(b1-4)GlcNAc(b1-3)Gal(b1-4)GlcNAc(b1-2)Man(a1-3)[Neu5Gc(a2-3)Gal(b1-4)GlcNAc(b1-3)Gal(b1-4)GlcNAc(b1-2)Man(a1-6)]Man(b1-4)GlcNAc(b1-4)GlcNAc
Method in brief: as §1

[31] = target: Neu5Gc(a2-3)Gal(b1-4)[Fuc(a1-3)]GlcNAc
Method in brief: as §1

B1: PX14343B-bfa-546-20-546 (Bacteroides fragilis) (protein)
chain: CDLERYPLTDLSEETFWNSESNAELALTSLYRGSLTDGVEYNPSDWWSYHGMIMMEHLSDNAFDRRGENNPFFKISSGNLTADNAFIKRYWETSYKRIGYCNRFLVGIQNSSESEKKTRMIAEARFLRATQYFYLASYFKNVPLVENVLTGEEANNVTKTSQADILKWCVTEFTAAAADLPRFSAIPAGEAGRACKQAALAFLGRTCMLQKDWKSGAKAFHDIMELGDNAINANYQELFYPSTGTSNKENIFYIQYLENYLGTGLPQHALSAKDGGWSLVNPAADLYESYEFKDGTPFSYDDPRYDPSNLGKDRDPRLDYTIYYNGAIFMGTEYKMSPDYSAAKKEKLDYTSEASRTGFMMRKYFEESTPINDVQSANGLTPVIRYAEVLLGYLECLVEDNQTITQGILDETINAVRGRASVNMPPVTEVTPAKLREIVRHERRIELAMEGIRYWDIMRWGIAHEVLSQKIWGAPYPGSTQYATTTKEVDPTGNYRWYVGKRAFRNPTDYTWPIPQSEQNINPNLRD
[1]
  glycan array binding signal (z-score): -0.117
[2]
  glycan array binding signal (z-score): -0.126
[3]
  glycan array binding signal (z-score): 4.47
[4]
  glycan array binding signal (z-score): 2.42
[5]
  glycan array binding signal (z-score): 6.35
[6]
  glycan array binding signal (z-score): 0.709
[7]
  glycan array binding signal (z-score): -0.126
[8]
  glycan array binding signal (z-score): -0.124
[9]
  glycan array binding signal (z-score): -0.126
[10]
  glycan array binding signal (z-score): -0.115
[11]
  glycan array binding signal (z-score): -0.129
Gal(a1-3)Gal(b1-4)GlcNAc
  glycan array binding signal (z-score): -0.122
Gal(b1-3)Gal(b1-4)GlcNAc
  glycan array binding signal (z-score): -0.113
[12]
  glycan array binding signal (z-score): -0.122
[13]
  glycan array binding signal (z-score): -0.117
[14]
  glycan array binding signal (z-score): -0.113
[15]
  glycan array binding signal (z-score): -0.12
Gal(b1-4)GlcNAc
  glycan array binding signal (z-score): -0.128
[16]
  glycan array binding signal (z-score): -0.132
[17]
  glycan array binding signal (z-score): -0.113
[18]
  glycan array binding signal (z-score): -0.123
Gal6S(b1-3)GlcNAc
  glycan array binding signal (z-score): 9.99
Gal6S(b1-3)GlcNAc6S
  glycan array binding signal (z-score): 6.09
Gal6S(b1-4)Glc
  glycan array binding signal (z-score): 1.73
Gal6S(b1-4)Glc6S
  glycan array binding signal (z-score): 3.07
Gal6S(b1-4)GlcNAc
  glycan array binding signal (z-score): 9.6
Gal6S(b1-4)GlcNAc6S
  glycan array binding signal (z-score): 13.3
GalNAc(b1-3)Gal
  glycan array binding signal (z-score): -0.123
[19]
  glycan array binding signal (z-score): -0.136
GalNAc6S(b1-4)GlcNAc
  glycan array binding signal (z-score): 10.1
[20]
  glycan array binding signal (z-score): -0.124
GlcNAc(b1-3)Gal(b1-4)Glc
  glycan array binding signal (z-score): -0.13
Kdn(a2-3)Gal(b1-4)GlcNAc
  glycan array binding signal (z-score): -0.123
[21]
  glycan array binding signal (z-score): -0.104
[22]
  glycan array binding signal (z-score): -0.121
Neu5Ac(a2-6)Gal(b1-4)Glc
  glycan array binding signal (z-score): -0.122
[23]
  glycan array binding signal (z-score): -0.127
[24]
  glycan array binding signal (z-score): -0.119
[25]
  glycan array binding signal (z-score): -0.123
[26]
  glycan array binding signal (z-score): -0.129
[27]
  glycan array binding signal (z-score): -0.12
[28]
  glycan array binding signal (z-score): -0.131
[29]
  glycan array binding signal (z-score): -0.122
[30]
  glycan array binding signal (z-score): -0.129
[31]
  glycan array binding signal (z-score): -0.113

— the supplement of paper PMC8728848
